Results as given in PubChem BioAssay AID1851 (National Center for Advancing Translational Sciences (NCATS), 2009).
Several values for one entry are separate records, joined by “and”; a condition that tells them apart may be missing. Equal values may be shown once. Screen size: about 16,000 compounds; about 5,700 (36%) were called active. Inconclusive results (about 24%) are left out. Calls come from the whole dose curve; as a rule, active = well fitted curve in the direction sought with a large enough effect; inconclusive = small, poorly fitted or top-dose-only effect, or effect the other way; inactive = no such curve, though single readings can be large or run the other way. The list shows a part of the results.
% is set by controls: 0 for no effect and ±100 for the full control effect.

Each compound was assayed against Cytochrome P450 1A2 (Homo sapiens) (UniProt P05177) (assay: Cytochrome panel assay with activity outcomes). Conditions: recombinant CYP, pro-luciferin dealkylation, luminescence, p450-cyp1a2; series mostly up to 57.1 µM.
Sequence of Cytochrome P450 1A2 (Homo sapiens) (P05177 whole entry, looked up): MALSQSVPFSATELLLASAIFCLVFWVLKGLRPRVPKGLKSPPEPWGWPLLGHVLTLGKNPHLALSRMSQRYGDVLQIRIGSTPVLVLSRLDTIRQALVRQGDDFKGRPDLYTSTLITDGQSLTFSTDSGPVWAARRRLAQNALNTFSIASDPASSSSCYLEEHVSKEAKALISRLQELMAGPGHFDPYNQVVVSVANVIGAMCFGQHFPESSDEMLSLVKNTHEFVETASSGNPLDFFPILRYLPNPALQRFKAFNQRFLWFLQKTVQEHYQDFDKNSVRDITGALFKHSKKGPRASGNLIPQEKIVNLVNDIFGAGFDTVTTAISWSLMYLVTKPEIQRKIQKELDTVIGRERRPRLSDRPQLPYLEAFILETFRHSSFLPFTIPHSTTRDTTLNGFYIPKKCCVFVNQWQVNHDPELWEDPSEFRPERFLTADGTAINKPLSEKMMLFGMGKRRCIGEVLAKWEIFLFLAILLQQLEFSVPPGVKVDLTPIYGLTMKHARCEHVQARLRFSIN
CCCC(=O)Nc1nnc(Cc2ccccc2)s1 was tested, and the AC50 was 12.6 µM (active).
In the case of COc1ccc(-c2nnc(-c3cccnc3)o2)cc1, the AC50 is reported as 12.6 µM (active).
In the case of CC1(C)O[C@@H]2C[C@H]3[C@H]4C[C@H](F)C5=CC(=O)C=C[C@@]5(C)[C@@H]4[C@H](O)C[C@]3(C)[C@]2(C(=O)CO)O1, the AC50 is reported as “inactive”.
COc1ncc2nc(-c3cc(F)cc(F)c3)c(=O)n(CCC#N)c2n1 was tested, and the AC50 was 6.31 µM (active).
Cn1c(=O)c2[nH]c(COCc3nc4c([nH]3)c(=O)n(C)c(=O)n4C)nc2n(C)c1=O was tested, and the activity, negative = inhibition was 4.47% [at 2.29 µM] (inactive).
For Fc1ccc(-c2cnc(-c3cccs3)o2)cc1, the AC50 was 2.82 µM (active).
In the case of CS(=O)(=O)c1ccc(-c2cc(Br)sc2-c2ccc(F)cc2)cc1, the AC50 is reported as 0.398 µM (active).
Cc1ccc(NCC(=O)N/N=C\c2ccc([N+](=O)[O-])o2)cc1 was tested, and the AC50 was 1.41 µM (active).
In the case of Cc1cc(C)c(S(C)(=O)=O)c(Oc2ccc(C(C)(C)C)cc2)n1, the AC50 is reported as 4.47 µM (active).
In the case of COC(=O)c1ccc(C23CC2(C(NP(=O)(c2ccccc2)c2ccccc2)c2ccccc2)C3)cc1 (configuration not stated), the AC50 is reported as 15.8 µM (active).
Cc1cccc(Cc2c(C)nc3nc(SCC(=O)NCc4ccco4)nn3c2C)c1 was tested, and the AC50 was “inactive”.
With CN(C)[C@@H]1C(=O)C(C(N)=O)=C(O)[C@]2(O)C(=O)C3=C(O)c4c(O)ccc(Cl)c4[C@H](O)[C@H]3C[C@@H]12 the AC50 was “inactive”.
In the case of COC(=O)c1ccccc1NC(=O)c1ccc(F)cc1, the AC50 is reported as 0.2 µM (active).
For CC(=O)c1cc2c(cc1NC(=O)c1c(-c3ccccc3)noc1C)OCO2, the AC50 was 2.24 µM (active).
In the case of Cc1noc(C)c1-c1ccc2ncnc(NCCN3CCOCC3)c2c1, the AC50 is reported as 15.8 µM (active).
With Cc1ccccc1Oc1ncnc2sccc12 the AC50 was 12.6 µM (active).
In the case of CCN(CC)C(=O)CSc1nc2ccc(NC(=O)CSc3nnc(COc4ccccc4C)n3C)cc2s1, the AC50 is reported as “inactive”.
In the case of Cc1cccc(CNc2ncnc3ccc(-c4cccc(C#N)c4)cc23)c1, the AC50 is reported as 0.631 µM (active).
With O=C(c1cnccn1)N1CCC2(CC1)CCN(c1ncccn1)CC2 the AC50 was “inactive”.
With Cc1nnc(-c2cccc(Br)c2)c2cn(-c3ccc(Br)cc3)nc12 the AC50 was 0.891 µM (active).
With C#C[C@@]1(O)CC[C@@H]2[C@@H]3CCC4=CC(=O)CC[C@@H]4[C@H]3CC[C@]21CC the AC50 was “inactive”.
In the case of O=C(NCc1ccccn1)c1cc(-c2ccccc2Cl)on1, the AC50 is reported as 3.55 µM (active).
In the case of Cc1ccccc1S(=O)(=O)Oc1ccccc1C(=O)Oc1ccccc1, the AC50 is reported as 3.55 µM (active).
Cc1nc2ncnn2c(C)c1CCC(=O)NCc1ccccc1 was tested, and the AC50 was “inactive”.
With COc1cc(NC(=S)NC(=O)c2c(OC)cccc2OC)ccc1NC(=O)c1cccs1 the AC50 was “inactive”.
With CC(C)OC(=O)c1cc2ccccc2oc1=O the AC50 was 0.447 µM (active).
CCOC(=O)C1=C(O)C(Nc2nccs2)(C(F)(F)F)N=C1C (configuration not stated) was tested, and the AC50 was “inactive”.
In the case of CN(Cc1ccco1)c1nc(-c2ccc3c(c2)OCO3)nc2ccccc12, the AC50 is reported as 0.501 µM (active).
CCCCN=c1sc(C(=O)OC)cc(=O)n1CCCC was tested, and the AC50 was 0.251 µM (active).
For O=c1c(-c2ccc(F)cc2)nc2cnc(N3CCOCC3)nc2n1C[C@H]1CCCO1, the AC50 was 1.58 µM (active).
With CN(C)c1ccc(-c2cc(Nc3ccc(F)cc3)ncn2)cc1 the AC50 was 0.398 µM (active).
With CN1CCN(c2ncnc3ccc(-c4ccc(C(=O)N(C)C)cc4)cc23)CC1 the AC50 was “inactive”.
With COc1ccc([C@@H]2CNC(=O)C2)cc1OC1CCCC1 the AC50 was 3.16 µM (active) and 3.98 µM (active).
In the case of Cc1cc(C)cc(N(CC(=O)NCCSc2ccccn2)S(=O)(=O)c2ccccc2)c1, the AC50 is reported as “inactive”.
In the case of O=C(O)/C=C\[C@H](O)c1ccc(Cl)cc1, the AC50 is reported as “inactive”.
For O=C(O)CCC(=O)N1CCc2cc(S(=O)(=O)N3CCCCC3)ccc21, the AC50 was “inactive”.
For C[C@H]1CN(S(=O)(=O)c2cccc3cnccc23)CCN1, the AC50 was “inactive”.
Cc1cnc(CNc2ncncc2-c2ccccc2C#N)cn1 was tested, and the AC50 was 0.251 µM (active).
With NCCNS(=O)(=O)c1cccc2cnccc12 the AC50 was “inactive”.
With Cn1cc(C(=O)c2ccc(Cl)cc2Cl)cc1C(=O)O the AC50 was “inactive”.
COc1cccc(Nc2ncc3ncc(=O)n(C)c3n2)c1 was tested, and the AC50 was 1.58 µM (active).
In the case of O=c1cnc2cnc(Oc3cccc(Cl)c3)nc2n1C1CC1, the AC50 is reported as 2.51 µM (active).
With C=Cc1c(C)c2cc3[nH]c(cc4nc(cc5nc(cc1[nH]2)C(C)=C5CCC(=O)O)C(CCC(=O)O)=C4C)c(C)c3C=C the AC50 was 6.31 µM (active).
With O=C(c1ccco1)N1CCN(c2cc(=O)n(C3CCCCC3)c(=O)[nH]2)CC1 the AC50 was “inactive”.
In the case of COc1ccc2cc(CCC(C)=O)ccc2c1, the AC50 is reported as 0.398 µM (active).
With C/C(=N\NC(=O)c1ccc(Br)cc1)c1ccccc1 the AC50 was 1.41 µM (active).
In the case of CCn1c(-c2ccccc2Cl)nn(CC(=O)Nc2ccc(OC)cc2)c1=S, the AC50 is reported as “inactive”.
In the case of N#Cc1cccc(-c2nc(NCCN3CCOCC3)c3ccccc3n2)c1, the AC50 is reported as 1 µM (active).
With O=C1CC(=O)N(CCc2ccc(F)cc2)C(=O)N1 the AC50 was “inactive”.
CCOC(=O)CSc1nnc(CSc2nc3sc4c(c3c(=O)[nH]2)CCCC4)n1-c1ccccc1 was tested, and the AC50 was 14.1 µM (active).
Cc1cc(C(=O)Nc2c(C)n(C)n(-c3ccccc3)c2=O)c2ccccc2n1 was tested, and the AC50 was “inactive”.
CCCC[C@@H]1C[C@H]1C(NC(=O)c1cccs1)c1ccc(Cl)cc1 (some centres not stated) was tested, and the AC50 was 1 µM (active).
In the case of COc1ccc(OC)c(NC(=O)[C@H]2CC=CC[C@H]2C(=O)O)c1, the AC50 is reported as “inactive”.
CCS(=O)(=O)N1CCCC(C(=O)NCCCOC(C)C)C1 (configuration not stated) was tested, and the AC50 was “inactive”.
O=C(O)C1CCC(=O)N(C2CC2)C1c1ccccc1 (configuration not stated) was tested, and the AC50 was “inactive”.
In the case of CS(=O)(=O)N(CC(=O)Nc1c(F)cccc1F)c1ccc(C23CC4CC(CC(C4)C2)C3)cc1, the AC50 is reported as “inactive”.
In the case of Cc1ccccc1N1CCN(C(=O)c2ccccc2NC(=O)/C=C\C(=O)O)CC1, the AC50 is reported as “inactive”.
In the case of O=C(N/N=C/c1ccccn1)c1ccc(Br)o1, the AC50 is reported as 6.31 µM (active).
In the case of N[C@@H](CSCc1ccccc1)C(=O)O, the activity, negative = inhibition is reported as -9.6% [at 11.4 µM] (inactive).
In the case of COc1ccccc1N1CCN(CCCNc2cc(=O)n(C)c(=O)n2C)CC1, the AC50 is reported as “inactive”.
In the case of Fc1ccc(Nc2ncncc2-c2ccoc2)cc1, the AC50 is reported as 0.316 µM (active).
With Cc1ccccc1-c1nc(N(C)Cc2ccco2)c2ccccc2n1 the AC50 was 1.58 µM (active).
In the case of COc1cc(C2C(C#N)=C(N)N(c3sc4c(c3C#N)CCCC4)C3=C2C(=O)CC(C)(C)C3)cc(OC)c1OC (configuration not stated), the AC50 is reported as “inactive”.
For O=C(Cc1ccccc1)NCCSCc1ccc(Cl)cc1, the AC50 was 7.08 µM (active).
Cc1ccc(S(=O)(=O)NC(=O)NN2C[C@H]3CCC[C@@H]3C2)cc1 was tested, and the AC50 was “inactive”.
With Clc1ccccc1-c1nc(-c2ccccc2)n[nH]1 the AC50 was 1 µM (active).
With CC(=O)Nc1ccc(Cc2ccc3[nH]c(=O)cc(C)c3c2)cc1 the activity, negative = inhibition was -17% [at 11.4 µM] (inactive).
CCNc1ncc2nc(C)c(=O)n(Cc3cccs3)c2n1 was tested, and the AC50 was 2 µM (active).
CC1(C)O[C@H]2[C@@H](O1)[C@@H](On1nnc3ccc(Cl)cc31)O[C@@H]2[C@@H]1COC(C)(C)O1 was tested, and the activity, negative = inhibition was -10.9% [at 2.29 µM] (inactive).
With Nc1nc2c(ncn2[C@@H]2C=C[C@@H](CO)C2)c(=O)[nH]1 the activity, negative = inhibition was -4.34% [at 11.4 µM] (inactive).
In the case of CC(C)CN1CCC2(CC1)CCN(C(=O)c1ccncc1)CC2, the AC50 is reported as “inactive”.
In the case of COc1cc(C)ccc1OCCCOc1ccccc1Br, the AC50 is reported as 1.58 µM (active).
With COc1cc([C@H](O)C(=O)O)ccc1O the AC50 was “inactive”.
c1ccc2c(c1)-c1nc3ccccc3cc1[C@H]2N1CCOCC1 was tested, and the AC50 was 1.26 µM (active).
With C/C(=N/NC(=O)c1ccc(NC(=O)c2ccc(F)cc2)cc1)c1ccccc1 the AC50 was “inactive”.
With Cc1ccc2nc(NC(=O)CSCC(=O)OCC(=O)c3ccc(Br)cc3)sc2c1 the AC50 was 8.91 µM (active).
In the case of O=C1C[C@@H](O)[C@@H](O)[C@H]2[C@@H]3C(=O)N(C4CCCCC4)C(=O)[C@@H]3CC[C@H]12, the activity, negative = inhibition is reported as 4% [at 11.4 µM] (inactive) and -9.85% [at 11.4 µM] (inactive) and 5.4% [at 11.4 µM] (inactive).
Cc1ccccc1NC(=O)OCc1cn(-c2ccc(Cl)cc2)nn1 was tested, and the AC50 was 0.447 µM (active).
In the case of O=C(Oc1cccc(Br)c1)c1cccnc1, the AC50 is reported as 12.6 µM (active).
With NCCSSCCN the AC50 was “inactive”.
COc1ccc(S(N)(=O)=O)cc1C(=O)NCCCN1CCN(c2cccc(Cl)c2)CC1 was tested, and the AC50 was “inactive”.
With CCc1ccccc1NC(=O)c1ccc(-n2c(C)ccc2C)cc1 the AC50 was 14.1 µM (active).
In the case of CCOC(=O)Cn1c(-c2ccccc2)nc2ccccc2c1=O, the AC50 is reported as 0.447 µM (active).
Cc1ccc(C(=O)Cn2nnc3c(sc4nc5c(c(-c6ccccc6)c43)CCC5)c2=O)cc1 was tested, and the AC50 was “inactive”.
For COc1ccc(/C(C)=N/NC(=O)c2ccc(CSc3cccc4cccnc34)cc2)cc1OC, the AC50 was 11.2 µM (active).
For CC(C)(C)NC(=O)NC(=O)CSc1nnc2ccccn12, the AC50 was “inactive”.
For CCCCN(C)CCCNC(=O)CS(=O)Cc1nc(-c2ccc(OC)c(OC)c2)oc1C (configuration not stated), the AC50 was “inactive”.
CCCCS(=O)(=O)NC1=NCN(Cc2ccco2)CN1 was tested, and the AC50 was “inactive”.
In the case of Cc1sc(=NC(=O)c2ccco2)n(C)c1-c1ccc(F)cc1, the AC50 is reported as 8.91 µM (active).
For CN(N=O)C(=O)N[C@H]1[C@@H](O)[C@H](O)[C@H](CO)O[C@@H]1O, the AC50 was “inactive”.
In the case of COC(=O)[C@@]1(Cc2ccc(F)cc2)[C@H]2c3cc(C(=O)N4CCCC4)n(CCc4c[nH]c5ccccc45)c3C[C@H]2CN1C(=O)c1ccccc1, the AC50 is reported as “inactive”.
CCc1ccccc1NC(=O)c1ccc(F)c(S(=O)(=O)N2CCC(C(N)=O)CC2)c1 was tested, and the AC50 was “inactive”.
